Measured values: PubChem BioAssay
The other results are listed elsewhere or left out. The source made the active and inactive calls.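 How the source made its calls, unless noted: active means inhibition above the mean over all tested compounds plus 3 SD, which no compound reached; inactive means the rest.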

test system: HIV-1 integrase (multimerization); experiment: HIV-1 IN multimer formation enhancers, counter-screen for LEDGF/p75 integration inhibitor project, biochemical, TR-FRET (AID 1053131; in the data active means activation above about 8.9%); details: TR-FRET HIV-1 integrase multimerization, at 7.7 µM, hits give high values

Structure (SMILES) | activation
O=C1NC(=O)N(Cc2ccco2)C(=O)/C1=C\c1ccc(-c2ccc(F)cc2)o1 | 1.86% (inactive)
Cc1c(C(=O)O)cccc1-n1c(C)cc(/C=C2\C(=O)NC(=O)N(c3ccc4c(c3)OCO4)C2=O)c1C | 0.15% (inactive)
CCOC(=O)c1c(N)n(Cc2ccccc2)c2nc3ccccc3nc12 | -0.51% (inactive)
Cc1cc(/C=C2/C(=O)NC(=O)N(Cc3ccco3)C2=O)c(C)n1-c1ccc(C(=O)O)cc1 | 5.24% (inactive)
CCOc1cccc(=NC2CCCCC2)c2c(C)[nH]c(C)c12 | 0.2% (inactive)

test system: not listed separately; experiment: TR-FRET optical interference artefacts, confirmation, artefact control for LEDGF/p75-dependent integration inhibitor project, biochemical, HIV-1 IN multimerization (AID 1053135); details: TR-FRET optical interference counterscreen, at 7.7 µM, hits give high values;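 further: 0% = integrase with antibodies and DMSO and 100% = antibodies without integrase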

Structure (SMILES) | inhibition
O=C1NC(=O)N(Cc2ccco2)C(=O)/C1=C\c1ccc(-c2ccc(F)cc2)o1 | -6.88% (inactive)
Cc1c(C(=O)O)cccc1-n1c(C)cc(/C=C2\C(=O)NC(=O)N(c3ccc4c(c3)OCO4)C2=O)c1C | -0.77% (inactive)
CCOC(=O)c1c(N)n(Cc2ccccc2)c2nc3ccccc3nc12 | 2.59% (inactive)
Cc1cc(/C=C2/C(=O)NC(=O)N(Cc3ccco3)C2=O)c(C)n1-c1ccc(C(=O)O)cc1 | -26.4% (inactive)
CCOc1cccc(=NC2CCCCC2)c2c(C)[nH]c(C)c12 | -0.97% (inactive)

test system: HIV-1 integrase / human LEDGF/p75 complex; experiment: inhibitors of HIV-1 IN-LEDGF/p75 DNA integration, confirmation, biochemical, TR-FRET (AID 1053136; in the data active means inhibition above about 14%); details: TR-FRET LEDGF/p75-dependent HIV-1 integration, at 3.7 µM, hits give high values

Structure (SMILES) | inhibition
O=C1NC(=O)N(Cc2ccco2)C(=O)/C1=C\c1ccc(-c2ccc(F)cc2)o1 | 11.9% (inactive)
Cc1c(C(=O)O)cccc1-n1c(C)cc(/C=C2\C(=O)NC(=O)N(c3ccc4c(c3)OCO4)C2=O)c1C | 22.9% (active)
CCOC(=O)c1c(N)n(Cc2ccccc2)c2nc3ccccc3nc12 | -1.64% (inactive)
Cc1cc(/C=C2/C(=O)NC(=O)N(Cc3ccco3)C2=O)c(C)n1-c1ccc(C(=O)O)cc1 | 36.5% (active)
CCOc1cccc(=NC2CCCCC2)c2c(C)[nH]c(C)c12 | -1.3% (inactive)
